Measured values as given in PubChem BioAssay AID1159580 (chemical genetic matrix, 2015).
The campaign covered roughly 5,500 compounds. About 2,000 (36%) were called active. Roughly 18% stayed inconclusive and do not appear here. Cut-off read from the data, not from the text of the source: active = normalized growth mostly below about 0.91 (no sharp cut-off); inconclusive = no clear call, values can overlap the other calls; inactive = mostly above about 0.92. The list shows a part of the results.

Assay: chemical genetic growth profiling, strain panel (AID 1159580);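 note: tested at 20 µM; growth read once vehicle control cultures reached saturation at 30 °C; 1 = growth at the plate median or of vehicle wells; lower values mean less growth of the strain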
Conditions: growth OD

Measured: normalized growth

Cc1ccc2c(c1)C1(C)CCCC(C)(C(=O)O)C1CC2 (stereo unspecified)
inactive: S. cerevisiae deletion strains, locus YAL013W, strain DEP1, stronger effect = lower value 0.982 | S. cerevisiae deletion strains, locus YBR021W, strain FUR4, stronger effect = lower value 1.04 | S. cerevisiae deletion strains, locus YBR229C, strain ROT2, stronger effect = lower value 0.972 | S. cerevisiae deletion strains, locus YCL029C, strain bik1, stronger effect = lower value 0.998 | S. cerevisiae deletion strains, locus YDL035C, strain GPR1, stronger effect = lower value 0.99 | S. cerevisiae deletion strains, locus YDL074C, strain BRE1, stronger effect = lower value 0.951 | S. cerevisiae deletion strains, locus YDL101C, strain DUN1, stronger effect = lower value 0.975 | S. cerevisiae deletion strains, locus YDL134C, strain PPH21, stronger effect = lower value 0.992 | S. cerevisiae deletion strains, locus YDL185W, strain tfp1, stronger effect = lower value 0.95 | S. cerevisiae deletion strains, locus YDL192W, strain arf1, stronger effect = lower value 1 | S. cerevisiae deletion strains, locus YDR101C, strain arx1, stronger effect = lower value 1.01 | S. cerevisiae deletion strains, locus YDR150W, strain NUM1, stronger effect = lower value 0.992 | S. cerevisiae deletion strains, locus YDR162C, strain NBP2, stronger effect = lower value 0.907 | S. cerevisiae deletion strains, locus YDR318W, strain mcm21, stronger effect = lower value 1.02 | S. cerevisiae deletion strains, locus YDR388W, stronger effect = lower value 1.01 | S. cerevisiae deletion strains, locus YDR502C, strain sam2, stronger effect = lower value 0.984 | S. cerevisiae deletion strains, locus YEL061C, strain CIN8, stronger effect = lower value 0.993 | S. cerevisiae deletion strains, locus YER110C, stronger effect = lower value 0.991 | S. cerevisiae deletion strains, locus YER155C, strain BEM2, stronger effect = lower value 1.01 | S. cerevisiae deletion strains, locus YER167W, strain BCK2, stronger effect = lower value 1.01 | S. cerevisiae deletion strains, locus YGL078C, strain dbp3, stronger effect = lower value 0.96 | S. cerevisiae deletion strains, locus YGL086W, strain mad1, stronger effect = lower value 1.03 | S. cerevisiae deletion strains, locus YGL248W, strain PDE1, stronger effect = lower value 0.994 | S. cerevisiae deletion strains, locus YGR078C, strain PAC10, stronger effect = lower value 0.979 | S. cerevisiae deletion strains, locus YGR135W, strain pre9, stronger effect = lower value 0.96 | S. cerevisiae deletion strains, locus YGR229C, strain SMI1, stronger effect = lower value 0.979 | S. cerevisiae deletion strains, locus YGR252W, strain gcn5, stronger effect = lower value 1.06 | S. cerevisiae deletion strains, locus YHR030C, strain SLT2, stronger effect = lower value 1.02 | S. cerevisiae deletion strains, locus YHR079C, strain IRE1 (second series), stronger effect = lower value 1.01 | S. cerevisiae deletion strains, locus YHR094C, strain hxt1, stronger effect = lower value 0.996 | S. cerevisiae deletion strains, locus YHR129C, strain ARP1, stronger effect = lower value 1.01 | S. cerevisiae deletion strains, locus YHR200W, strain rpn10, stronger effect = lower value 1.01 | S. cerevisiae deletion strains, locus YIL066C, strain RNR3, stronger effect = lower value 0.994 | S. cerevisiae deletion strains, locus YIL073C, strain SPO22, stronger effect = lower value 1.03 | S. cerevisiae deletion strains, locus YIL125W, strain kgd1, stronger effect = lower value 0.986 | S. cerevisiae deletion strains, locus YIR030C, strain dcg1, stronger effect = lower value 0.998 | S. cerevisiae deletion strains, locus YJL095W, strain BCK1, stronger effect = lower value 1 | S. cerevisiae deletion strains, locus YJL134W, strain LCB3, stronger effect = lower value 1.01 | S. cerevisiae deletion strains, locus YJL168C, strain set2, stronger effect = lower value 1 | S. cerevisiae deletion strains, locus YJL187C, strain SWE1 (second series), stronger effect = lower value 0.968 | S. cerevisiae deletion strains, locus YJR043C, strain POL32, stronger effect = lower value 1.05 | S. cerevisiae deletion strains, locus YJR075W, strain HOC1, stronger effect = lower value 1.01 | S. cerevisiae deletion strains, locus YKL009W, strain mrt4, stronger effect = lower value 0.999 | S. cerevisiae deletion strains, locus YKL068W, stronger effect = lower value 0.982 | S. cerevisiae deletion strains, locus YKL085W, strain MDH1 (second series), stronger effect = lower value 0.997 | S. cerevisiae deletion strains, locus YKL085W, strain MDH1, stronger effect = lower value 0.997 | S. cerevisiae deletion strains, locus YKL190W, strain CNB1, stronger effect = lower value 0.989 | S. cerevisiae deletion strains, locus YKR001C, strain vps1, stronger effect = lower value 1.01 | S. cerevisiae deletion strains, locus YLR039C, strain RIC1, stronger effect = lower value 0.862 | S. cerevisiae deletion strains, locus YLR058C, strain SHM2, stronger effect = lower value 0.989 | S. cerevisiae deletion strains, locus YLR102C, strain apc9, stronger effect = lower value 0.989 | S. cerevisiae deletion strains, locus YLR262C, strain YPT6, stronger effect = lower value 0.806 | S. cerevisiae deletion strains, locus YLR268W, strain sec22, stronger effect = lower value 0.965 | S. cerevisiae deletion strains, locus YLR330W, strain CHS5, stronger effect = lower value 1 | S. cerevisiae deletion strains, locus YLR342W, strain FKS1 (second series), stronger effect = lower value 1.06 | S. cerevisiae deletion strains, locus YLR371W, strain rom2, stronger effect = lower value 1.02 | S. cerevisiae deletion strains, locus YLR418C, strain cdc73, stronger effect = lower value 0.967 | S. cerevisiae deletion strains, locus YML016C, strain PPZ1, stronger effect = lower value 0.998 | S. cerevisiae deletion strains, locus YML032C, strain rad52, stronger effect = lower value 1.03 | S. cerevisiae deletion strains, locus YML124C, strain tub3, stronger effect = lower value 1 | S. cerevisiae deletion strains, locus YMR078C, strain ctf18, stronger effect = lower value 0.994 | S. cerevisiae deletion strains, locus YMR223W, strain ubp8, stronger effect = lower value 1.03 | S. cerevisiae deletion strains, locus YMR263W, strain SAP30, stronger effect = lower value 0.973 | S. cerevisiae deletion strains, locus YMR307W, strain GAS1, stronger effect = lower value 0.976 | S. cerevisiae deletion strains, locus YNL067W, strain RPL9B, stronger effect = lower value 0.974 | S. cerevisiae deletion strains, locus YNL128W, strain TEP1, stronger effect = lower value 0.949 | S. cerevisiae deletion strains, locus YNL153C, strain GIM3, stronger effect = lower value 0.957 | S. cerevisiae deletion strains, locus YNL233W, strain BNI4, stronger effect = lower value 0.993 | S. cerevisiae deletion strains, locus YNL250W, strain rad50, stronger effect = lower value 0.972 | S. cerevisiae deletion strains, locus YNL271C, strain bni1, stronger effect = lower value 0.994 | S. cerevisiae deletion strains, locus YNL298W, strain CLA4, stronger effect = lower value 0.968 | S. cerevisiae deletion strains, locus YNL307C, strain MCK1, stronger effect = lower value 1.01 | S. cerevisiae deletion strains, locus YNL322C, strain KRE1, stronger effect = lower value 0.997 | S. cerevisiae deletion strains, locus YNR052C, strain pop2, stronger effect = lower value 1.02 | S. cerevisiae deletion strains, locus YOL006C, strain TOP1, stronger effect = lower value 0.956 | S. cerevisiae deletion strains, locus YOL012C, strain htz1 1.15 | S. cerevisiae deletion strains, locus YOL147C, strain pex11, stronger effect = lower value 1 | S. cerevisiae deletion strains, locus YOR061W, strain CKA2, stronger effect = lower value 0.973 | S. cerevisiae deletion strains, locus YOR069W, strain VPS5, stronger effect = lower value 1 | S. cerevisiae deletion strains, locus YOR136W, strain idh2, stronger effect = lower value 1.01 | S. cerevisiae deletion strains, locus YOR144C, strain elg1, stronger effect = lower value 1 | S. cerevisiae deletion strains, locus YOR184W, strain ser1, stronger effect = lower value 1.05 | S. cerevisiae deletion strains, locus YOR316C, strain cot1, stronger effect = lower value 0.999 | S. cerevisiae deletion strains, locus YPL055C, strain LGE1, stronger effect = lower value 0.946 | S. cerevisiae deletion strains, locus YPL241C, strain CIN2, stronger effect = lower value 0.997 | S. cerevisiae deletion strains, locus YPR119W, strain clb2, stronger effect = lower value 1 | S. cerevisiae deletion strains, locus YPR141C, strain kar3, stronger effect = lower value 0.939 | S. cerevisiae deletion strains, locus YPR163C, strain tif3, stronger effect = lower value 1 | S. cerevisiae deletion strains, locus YPR167C, strain met16, stronger effect = lower value 0.995 | S. cerevisiae deletion strains, strain wtn01, stronger effect = lower value 0.999 | S. cerevisiae strains, strain wild type, stronger effect = lower value 0.993
